Experimental data published in PubChem BioAssay (NCI).
Compounds without any hit were thinned out: in the full panel of roughly 83,000, 20% have a hit.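 A percent growth of 40 corresponds to 60% growth inhibition; 0 means no net growth; -100 means all cells died. Active threshold: below 10.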 Unmarked numbers belong to inactive results. Calls of active or inactive are those of the source.

What was measured:
Assay in all cases: NCI-60 one-dose screen, 48 h (100 = growth as untreated, 0 = no growth, -100 = all killed)
Conditions in all cases: 10 µM unless noted
NCI-H23 lung = test system: NCI-H23 lung
NCI-H226 lung = test system: NCI-H226 lung
NCI-H322M lung = test system: NCI-H322M lung
HOP-62 NSCLC = test system: HOP-62 NSCLC
HOP-92 NSCLC = test system: HOP-92 NSCLC
786-0 renal = test system: 786-0 renal
COLO 205 colon = test system: COLO 205 colon
DU-145 prostate = test system: DU-145 prostate
K-562 leukemia = test system: K-562 leukemia
MALME-3M melanoma = test system: MALME-3M melanoma
MDA-MB-231 breast = test system: MDA-MB-231 breast
SF-268 CNS = test system: SF-268 CNS
SF-539 CNS = test system: SF-539 CNS
NCI-H522 lung = test system: NCI-H522 lung
A549/ATCC NSCLC = test system: A549/ATCC NSCLC
RXF 393 renal = test system: RXF 393 renal
SF-295 CNS = test system: SF-295 CNS
UACC-257 melanoma = test system: UACC-257 melanoma
M14 melanoma = test system: M14 melanoma
NCI-H460 lung = test system: NCI-H460 lung

| Compound | growth (NCI-H23 lung) | growth (NCI-H226 lung) | growth (NCI-H322M lung) | growth (HOP-62 NSCLC) | growth (HOP-92 NSCLC) | growth (786-0 renal) | growth (COLO 205 colon) | growth (DU-145 prostate) | growth (K-562 leukemia) | growth (MALME-3M melanoma) | growth (MDA-MB-231 breast) | growth (SF-268 CNS) | growth (SF-539 CNS) [%] | growth (NCI-H522 lung) [%] | growth (A549/ATCC NSCLC) [%] | growth (RXF 393 renal) | growth (SF-295 CNS) | growth (UACC-257 melanoma) | growth (M14 melanoma) | growth (NCI-H460 lung) [%] |
| --- | --- | --- | --- | --- | --- | --- | --- | --- | --- | --- | --- | --- | --- | --- | --- | --- | --- | --- | --- | --- |
| COc1ccc(-n2nc(C(=O)Nc3ccc(F)cc3)nc2-c2cc(OC)c(OC)c(OC)c2)cc1 | 92.7% | 79.3% | 78.5% | 87.8% | 91.2% | 83.6% | 102% | 111% | 83.7% | 96.2% | 93.9% | 102% | 88.3 |  |  |  |  |  |  |  |
| CSC1=N/C(=C\c2cccc(OCc3ccc(Cl)cc3)c2)C(=O)N1 | 82.8% | 75% | 87.2% | 99.4% |  | 83.8% | 82.8% | 77.7% | 81.7% | 99% | 99.8% | 85.3% | 99 | 48 | 83.4 | 104% | 87.6% | 100% | 88% |  |
| O=C1/C(=C/c2cc(F)cc(F)c2)Cc2cc(F)cc(F)c21 | 101% | 91.4% | 75.9% | 95.1% |  | 99.8% |  | 104% | 83.8% | 86% | 95.1% | 91.4% | 89.8 |  | 102 | 93.1% | 95% | 113% | 82.6% | 103 |
| COc1cc2c(cc1OC)-c1cc(OC)c(OC)cc1C(CN(C)C)C2 (configuration not stated) | 51.8% [100 µM] | 18.4% [100 µM] | 38.9% [100 µM] | -57.2% [100 µM] (active) | 21.4% [100 µM] | 16.9% [100 µM] | 100% [100 µM] | 45.3% [100 µM] | 77.6% [100 µM] | 44.1% [100 µM] | 39.7% [100 µM] | 39% [100 µM] |  |  |  | 41.6% [100 µM] | 4.33% [100 µM] (active) |  | 69.5% [100 µM] |  |
| COc1cc(C2CC(c3ccc(Cl)cc3)=NN2C(C)=O)ccc1Oc1nc2c(c(=O)n(C)c(=O)n2C)n1C (configuration not stated) | 84.2% | 76.8% | 72.9% | 98.7% |  | 111% | 102% | 65.2% | 101% | 100% | 85.8% | 56.8% | 102 |  | 59.7 | 86.8% | 62.6% | -8% (active) | 67.8% | 88.1 |
| Nc1c(Br)cc2c(c1Br)Cc1cc(Cl)ccc1-2 | 89.2% | 78.6% | 89.2% | 83.4% |  | 108% | 106% | 112% |  | 109% | 70% | 107% | 89.5 |  | 95.8 | 106% | 87.8% | 111% | 106% | 99.7 |
| Nc1c(C(=O)C[C@@H](N)CO)ccc2c1C(=O)CCO2 | 55.2% | 76.3% | 16.7% | 28.1% |  | 78.6% | 46.9% | 42.9% | 33.4% | 48.2% | 61% | 43.6% | 41.3 | 45.1 | 40.4 | 90.7% | 48.3% | 65.4% | 48.6% |  |
| CSc1nc(N)c2[nH]c(-c3cc4ccccc4[nH]c3=O)nc2n1 | 83.9% | 105% | 67% | 115% |  | 72.1% | 97.9% | 72.6% | 92.7% | 90.7% | 98.8% | 78.2% | 102 |  | 70.8 | 76.8% | 99.2% | 104% | 77.4% | 60.4 |
| NNC(=O)CSc1nc2scc(-c3ccccc3)c2c(=O)n1-c1ccccc1 | 101% | 84% | 122% | 91.4% |  | 86.8% | 107% | 111% | 89.9% | 155% | 86.6% | 85.6% | 96.5 | 91.4 | 115 | -50.2% (active) | 144% | 129% | 112% |  |
